Measurements taken from publication PMC7862700, “An all-to-all approach to the identification of sequence-specific readers for epigenetic DNA modifications on cytosine”.

How the values were obtained:
Assay in all cases: DAPPL (digital affinity profiling via proximity ligation, sequencing); 10 mM Tris-HCl pH 7.5, 50 mM NaCl, 1 mM DTT, 4% glycerol, room temperature, 30 min; GST-TFs on glutathione beads, 16-mer random dsDNA library, 0.1% formaldehyde crosslink after washing; high values mean tight binding
Details in all cases: protein: recombinant; tags: N-terminal GST; dsDNA, one strand shown
FLI1 = molecular target: T1, FLI1 (Homo sapiens, UniProt Q01543 1-452)
T1 sequence: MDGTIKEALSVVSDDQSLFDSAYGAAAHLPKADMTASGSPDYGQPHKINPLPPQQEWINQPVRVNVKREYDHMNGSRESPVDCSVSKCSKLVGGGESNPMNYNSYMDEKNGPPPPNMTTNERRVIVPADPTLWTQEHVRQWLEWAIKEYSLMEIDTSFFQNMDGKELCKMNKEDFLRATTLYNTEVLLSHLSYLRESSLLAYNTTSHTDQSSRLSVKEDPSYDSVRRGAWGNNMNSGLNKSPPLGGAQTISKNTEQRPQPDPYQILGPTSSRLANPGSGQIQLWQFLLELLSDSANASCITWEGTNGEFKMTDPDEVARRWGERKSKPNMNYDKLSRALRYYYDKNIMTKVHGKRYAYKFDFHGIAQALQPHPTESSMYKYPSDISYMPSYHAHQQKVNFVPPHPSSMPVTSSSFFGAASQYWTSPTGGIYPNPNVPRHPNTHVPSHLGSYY
In short: (§1)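 Human transcription factors carrying a GST fusion were produced in yeast, bound to glutathione beads, tagged with DNA barcodes and pooled together with a tag-only sample. Each pool was held with 200 nmole of a random double-stranded 16-mer DNA library in Tris/NaCl/DTT/glycerol buffer for 30 min at room temperature, then washed, crosslinked in 0.1% formaldehyde, proximity-ligated with BsaI/T4 ligase (1 h, 37 °C), PCR-amplified and sequenced on an Illumina NextSeq500. Binding signal is the read frequency of each hexamer for a given factor divided by its frequency in the tag-only sample.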

ELK1 = molecular target: T2, ELK1 (Homo sapiens, UniProt P19419 1-428)
T2 sequence: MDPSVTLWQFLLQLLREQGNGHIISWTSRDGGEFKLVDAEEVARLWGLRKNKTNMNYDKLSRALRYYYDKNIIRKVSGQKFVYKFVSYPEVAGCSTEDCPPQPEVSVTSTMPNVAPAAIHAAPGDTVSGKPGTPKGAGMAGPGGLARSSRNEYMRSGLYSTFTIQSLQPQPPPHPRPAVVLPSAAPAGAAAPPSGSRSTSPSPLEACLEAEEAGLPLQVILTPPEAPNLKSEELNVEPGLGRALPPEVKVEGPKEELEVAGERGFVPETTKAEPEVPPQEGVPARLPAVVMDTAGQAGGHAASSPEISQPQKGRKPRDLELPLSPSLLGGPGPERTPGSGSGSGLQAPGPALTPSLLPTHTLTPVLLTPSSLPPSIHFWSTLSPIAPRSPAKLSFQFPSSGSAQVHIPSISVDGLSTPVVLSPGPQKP
In short: as §1

GABPA = molecular target: T3, GABPA (Homo sapiens, UniProt Q06546 1-454)
T3 sequence: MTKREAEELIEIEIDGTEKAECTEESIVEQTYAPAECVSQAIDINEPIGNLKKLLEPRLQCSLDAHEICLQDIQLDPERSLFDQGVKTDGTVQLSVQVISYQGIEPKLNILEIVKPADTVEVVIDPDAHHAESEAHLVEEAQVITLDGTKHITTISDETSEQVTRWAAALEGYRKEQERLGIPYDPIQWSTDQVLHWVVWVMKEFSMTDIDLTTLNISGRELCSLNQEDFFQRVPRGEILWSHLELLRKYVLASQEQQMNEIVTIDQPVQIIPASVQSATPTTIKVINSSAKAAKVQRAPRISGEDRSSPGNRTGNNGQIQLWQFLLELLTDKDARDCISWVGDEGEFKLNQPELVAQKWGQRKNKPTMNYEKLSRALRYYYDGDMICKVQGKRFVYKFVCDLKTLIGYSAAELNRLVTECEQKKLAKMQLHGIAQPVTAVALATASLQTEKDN
In short: as §1

ERG = molecular target: T4, ERG (Homo sapiens, UniProt P11308 1-479)
T4 sequence: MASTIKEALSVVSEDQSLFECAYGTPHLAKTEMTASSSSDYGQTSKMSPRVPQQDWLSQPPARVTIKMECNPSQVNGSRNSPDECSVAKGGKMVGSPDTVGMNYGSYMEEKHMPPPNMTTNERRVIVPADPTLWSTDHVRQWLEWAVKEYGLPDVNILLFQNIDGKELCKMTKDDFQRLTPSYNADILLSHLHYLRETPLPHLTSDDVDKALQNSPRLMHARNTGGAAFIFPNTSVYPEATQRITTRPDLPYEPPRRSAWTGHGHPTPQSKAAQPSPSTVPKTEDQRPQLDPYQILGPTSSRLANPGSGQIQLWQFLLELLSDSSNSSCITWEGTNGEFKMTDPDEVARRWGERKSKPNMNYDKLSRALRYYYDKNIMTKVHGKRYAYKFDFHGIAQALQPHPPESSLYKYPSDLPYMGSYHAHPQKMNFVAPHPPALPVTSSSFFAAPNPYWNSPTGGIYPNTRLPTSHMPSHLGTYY
In short: as §1

ELF1 = ELF1 (Homo sapiens, UniProt P32519 1-619)
In short: as §1

EHF = molecular target: T5, EHF (Homo sapiens, UniProt Q9NZC4 1-300)
T5 sequence: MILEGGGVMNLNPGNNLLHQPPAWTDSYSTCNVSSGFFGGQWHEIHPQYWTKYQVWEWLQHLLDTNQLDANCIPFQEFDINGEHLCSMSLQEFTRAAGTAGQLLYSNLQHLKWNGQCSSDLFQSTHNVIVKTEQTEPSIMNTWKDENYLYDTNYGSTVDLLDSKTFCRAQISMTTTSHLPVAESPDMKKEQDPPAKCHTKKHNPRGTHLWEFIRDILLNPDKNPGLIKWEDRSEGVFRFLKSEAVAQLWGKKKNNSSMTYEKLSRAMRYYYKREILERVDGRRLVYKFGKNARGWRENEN
In short: as §1

SPI1 = SPI1 (Homo sapiens, UniProt P17947 1-270)
In short: as §1

SPIB = SPIB (Homo sapiens, UniProt Q01892 1-262)
In short: as §1

ELK3 = molecular target: T6, ELK3 (Homo sapiens, UniProt P41970 1-407)
T6 sequence: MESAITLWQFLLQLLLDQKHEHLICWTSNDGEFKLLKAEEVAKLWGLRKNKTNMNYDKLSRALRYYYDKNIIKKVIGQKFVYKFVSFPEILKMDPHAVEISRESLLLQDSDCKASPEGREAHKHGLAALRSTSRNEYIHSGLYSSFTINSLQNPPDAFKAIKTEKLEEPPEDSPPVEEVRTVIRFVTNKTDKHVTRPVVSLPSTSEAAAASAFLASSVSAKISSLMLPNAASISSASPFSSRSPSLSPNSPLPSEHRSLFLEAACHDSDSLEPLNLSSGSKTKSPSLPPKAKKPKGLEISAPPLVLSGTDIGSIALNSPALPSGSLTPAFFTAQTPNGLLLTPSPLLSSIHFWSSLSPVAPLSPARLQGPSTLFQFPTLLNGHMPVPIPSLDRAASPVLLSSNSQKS
In short: as §1

FEV = molecular target: T7, FEV (Homo sapiens, UniProt Q99581 1-238)
T7 sequence: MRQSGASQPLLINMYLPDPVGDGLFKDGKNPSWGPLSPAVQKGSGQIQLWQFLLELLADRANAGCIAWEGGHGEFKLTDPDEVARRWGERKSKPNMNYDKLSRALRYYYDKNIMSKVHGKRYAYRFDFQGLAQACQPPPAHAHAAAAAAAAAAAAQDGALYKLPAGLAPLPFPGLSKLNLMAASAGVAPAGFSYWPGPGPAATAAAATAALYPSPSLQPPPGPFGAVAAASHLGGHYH
In short: as §1

ETV5 = ETV5 (Homo sapiens, UniProt P41161 1-510)
In short: as §1

SPIC = molecular target: T8, SPIC (Homo sapiens, UniProt Q8N5J4 1-248)
T8 sequence: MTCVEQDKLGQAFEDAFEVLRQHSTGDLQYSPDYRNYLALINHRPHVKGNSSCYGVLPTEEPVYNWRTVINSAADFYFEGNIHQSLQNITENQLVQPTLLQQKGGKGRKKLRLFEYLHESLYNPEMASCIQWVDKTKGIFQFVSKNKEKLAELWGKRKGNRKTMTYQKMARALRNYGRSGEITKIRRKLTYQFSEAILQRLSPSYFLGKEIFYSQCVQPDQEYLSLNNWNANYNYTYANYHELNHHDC
In short: as §1

ETV1 = ETV1 (Homo sapiens, UniProt P50549 1-477)
In short: as §1

ERF = molecular target: T9, ERF (Homo sapiens, UniProt P50548 1-548)
T9 sequence: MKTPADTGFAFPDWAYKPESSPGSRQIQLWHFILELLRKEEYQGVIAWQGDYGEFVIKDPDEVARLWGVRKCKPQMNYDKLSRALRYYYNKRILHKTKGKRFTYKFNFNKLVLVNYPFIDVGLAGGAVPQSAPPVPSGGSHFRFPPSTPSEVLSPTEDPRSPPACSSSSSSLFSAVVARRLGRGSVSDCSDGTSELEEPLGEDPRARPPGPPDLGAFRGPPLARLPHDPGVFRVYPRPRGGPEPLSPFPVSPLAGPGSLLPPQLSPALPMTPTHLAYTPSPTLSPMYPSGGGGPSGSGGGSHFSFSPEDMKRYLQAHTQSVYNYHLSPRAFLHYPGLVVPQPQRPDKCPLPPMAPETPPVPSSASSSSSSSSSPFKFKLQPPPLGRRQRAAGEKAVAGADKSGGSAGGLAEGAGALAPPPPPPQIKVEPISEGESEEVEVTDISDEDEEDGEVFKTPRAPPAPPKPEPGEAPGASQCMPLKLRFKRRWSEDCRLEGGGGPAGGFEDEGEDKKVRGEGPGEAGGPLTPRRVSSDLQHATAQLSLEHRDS
In short: as §1

ETV3L = molecular target: T10, ETV3L (Homo sapiens, UniProt Q6ZN32 1-361)
T10 sequence: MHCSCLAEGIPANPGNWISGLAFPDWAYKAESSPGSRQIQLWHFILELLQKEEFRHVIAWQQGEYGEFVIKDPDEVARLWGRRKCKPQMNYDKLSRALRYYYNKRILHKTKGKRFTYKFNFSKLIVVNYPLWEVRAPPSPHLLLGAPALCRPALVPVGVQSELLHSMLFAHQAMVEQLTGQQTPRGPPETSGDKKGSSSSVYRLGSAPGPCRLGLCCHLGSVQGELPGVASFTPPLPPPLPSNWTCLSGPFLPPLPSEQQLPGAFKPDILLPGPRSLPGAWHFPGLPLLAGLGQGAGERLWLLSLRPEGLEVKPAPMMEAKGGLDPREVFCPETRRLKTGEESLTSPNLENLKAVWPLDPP
In short: as §1

ETS2 = molecular target: T11, ETS2 (Homo sapiens, UniProt P15036 1-469)
T11 sequence: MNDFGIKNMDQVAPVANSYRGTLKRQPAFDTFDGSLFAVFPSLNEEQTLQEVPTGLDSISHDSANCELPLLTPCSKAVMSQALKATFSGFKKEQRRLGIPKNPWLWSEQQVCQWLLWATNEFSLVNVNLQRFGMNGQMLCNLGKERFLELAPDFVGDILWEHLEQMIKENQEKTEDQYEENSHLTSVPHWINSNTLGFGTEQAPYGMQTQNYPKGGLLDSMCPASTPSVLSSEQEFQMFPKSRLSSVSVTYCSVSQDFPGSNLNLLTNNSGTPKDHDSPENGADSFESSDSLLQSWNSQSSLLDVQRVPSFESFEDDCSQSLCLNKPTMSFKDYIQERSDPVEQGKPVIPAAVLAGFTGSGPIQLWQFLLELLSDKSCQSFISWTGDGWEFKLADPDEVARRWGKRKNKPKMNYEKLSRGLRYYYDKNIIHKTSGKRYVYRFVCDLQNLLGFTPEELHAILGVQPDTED
In short: as §1

ETV3 = molecular target: T12, ETV3 (Homo sapiens, UniProt P41162-2 1-143)
T12 sequence: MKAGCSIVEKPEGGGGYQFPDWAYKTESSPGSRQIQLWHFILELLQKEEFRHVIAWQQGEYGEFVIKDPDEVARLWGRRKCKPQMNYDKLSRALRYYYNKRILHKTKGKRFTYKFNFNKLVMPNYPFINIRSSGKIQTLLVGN
In short: as §1

ETV6 = ETV6 (Homo sapiens, UniProt P41212 1-452)
In short: as §1

Sequence of SPIB (Q01892 whole entry): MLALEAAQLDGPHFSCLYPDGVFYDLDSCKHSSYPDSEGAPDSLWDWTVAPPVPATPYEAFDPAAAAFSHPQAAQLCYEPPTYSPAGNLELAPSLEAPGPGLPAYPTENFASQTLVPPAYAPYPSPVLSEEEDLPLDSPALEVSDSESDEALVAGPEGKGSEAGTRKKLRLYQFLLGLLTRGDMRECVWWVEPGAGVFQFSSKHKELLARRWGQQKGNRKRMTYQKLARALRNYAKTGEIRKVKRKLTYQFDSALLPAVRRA
Sequence of ELF1 (P32519 whole entry): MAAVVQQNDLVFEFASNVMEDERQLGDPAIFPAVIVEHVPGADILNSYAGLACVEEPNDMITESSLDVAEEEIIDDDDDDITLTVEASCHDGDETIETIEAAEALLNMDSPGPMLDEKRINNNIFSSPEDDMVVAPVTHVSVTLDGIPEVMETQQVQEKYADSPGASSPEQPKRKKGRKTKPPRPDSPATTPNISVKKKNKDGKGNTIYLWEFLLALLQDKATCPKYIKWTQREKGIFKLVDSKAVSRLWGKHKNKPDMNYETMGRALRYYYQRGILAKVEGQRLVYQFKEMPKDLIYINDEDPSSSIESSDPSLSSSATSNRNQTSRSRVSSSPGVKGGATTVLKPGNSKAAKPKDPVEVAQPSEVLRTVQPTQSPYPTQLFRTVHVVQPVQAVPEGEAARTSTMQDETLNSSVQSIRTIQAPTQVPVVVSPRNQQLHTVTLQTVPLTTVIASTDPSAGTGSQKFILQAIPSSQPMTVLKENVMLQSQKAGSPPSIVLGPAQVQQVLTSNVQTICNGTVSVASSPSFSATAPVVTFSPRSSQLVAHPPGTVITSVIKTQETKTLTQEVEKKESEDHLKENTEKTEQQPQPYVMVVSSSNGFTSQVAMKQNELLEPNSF
Sequence of ETV1 (P50549 whole entry): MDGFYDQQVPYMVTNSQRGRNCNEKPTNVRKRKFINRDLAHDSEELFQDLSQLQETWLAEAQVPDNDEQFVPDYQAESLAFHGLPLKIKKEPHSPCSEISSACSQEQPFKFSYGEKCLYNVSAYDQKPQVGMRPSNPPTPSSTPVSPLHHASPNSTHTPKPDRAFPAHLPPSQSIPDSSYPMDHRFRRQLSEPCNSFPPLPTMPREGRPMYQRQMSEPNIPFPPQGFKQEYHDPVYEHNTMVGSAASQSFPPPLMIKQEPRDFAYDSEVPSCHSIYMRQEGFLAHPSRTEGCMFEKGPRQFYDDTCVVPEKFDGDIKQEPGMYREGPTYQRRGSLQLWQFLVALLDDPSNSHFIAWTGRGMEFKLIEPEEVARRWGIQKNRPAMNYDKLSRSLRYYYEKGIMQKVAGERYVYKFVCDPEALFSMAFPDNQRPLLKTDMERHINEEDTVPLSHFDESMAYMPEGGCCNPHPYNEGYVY
Sequence of ETV6 (P41212 whole entry): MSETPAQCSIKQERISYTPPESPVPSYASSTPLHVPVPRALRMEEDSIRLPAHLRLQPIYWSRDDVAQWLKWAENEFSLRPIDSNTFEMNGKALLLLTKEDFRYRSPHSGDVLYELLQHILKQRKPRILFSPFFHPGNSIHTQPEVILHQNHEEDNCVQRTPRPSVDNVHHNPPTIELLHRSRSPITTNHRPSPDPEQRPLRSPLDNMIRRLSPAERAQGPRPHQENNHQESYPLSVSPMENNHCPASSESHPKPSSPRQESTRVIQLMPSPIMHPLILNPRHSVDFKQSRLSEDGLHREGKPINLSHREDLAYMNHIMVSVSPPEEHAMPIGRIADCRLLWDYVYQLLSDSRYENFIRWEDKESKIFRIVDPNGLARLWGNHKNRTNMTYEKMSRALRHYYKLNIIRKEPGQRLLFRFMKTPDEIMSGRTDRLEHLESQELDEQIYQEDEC
Sequence of ETV5 (P41161 whole entry): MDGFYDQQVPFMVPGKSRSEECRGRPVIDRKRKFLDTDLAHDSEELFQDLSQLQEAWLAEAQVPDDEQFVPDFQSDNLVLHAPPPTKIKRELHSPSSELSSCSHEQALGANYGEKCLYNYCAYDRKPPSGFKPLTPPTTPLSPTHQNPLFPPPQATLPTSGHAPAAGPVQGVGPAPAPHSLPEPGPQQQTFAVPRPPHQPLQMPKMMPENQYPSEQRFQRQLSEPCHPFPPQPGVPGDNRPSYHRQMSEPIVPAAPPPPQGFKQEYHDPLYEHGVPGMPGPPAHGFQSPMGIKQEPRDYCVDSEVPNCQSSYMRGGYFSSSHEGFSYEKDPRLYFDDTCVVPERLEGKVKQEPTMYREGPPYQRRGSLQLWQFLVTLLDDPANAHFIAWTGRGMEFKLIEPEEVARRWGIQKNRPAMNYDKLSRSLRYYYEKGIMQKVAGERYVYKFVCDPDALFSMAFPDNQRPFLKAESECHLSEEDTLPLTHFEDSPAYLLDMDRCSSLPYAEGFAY

AGTGGT
binding signal (FLI1): 1.04 fold enrichment (6-mer frequency, TF over GST control)
binding signal (ELK1): 1.03 fold enrichment (6-mer frequency, TF over GST control)
binding signal (GABPA): 1.09 fold enrichment (6-mer frequency, TF over GST control)
binding signal (ERG): 1.06 fold enrichment (6-mer frequency, TF over GST control)
binding signal (ELF1): 1.06 fold enrichment (6-mer frequency, TF over GST control)
binding signal (EHF): 1.11 fold enrichment (6-mer frequency, TF over GST control)
binding signal (SPI1): 1.42 fold enrichment (6-mer frequency, TF over GST control)
binding signal (SPIB): 1.22 fold enrichment (6-mer frequency, TF over GST control)
binding signal (ELK3): 1.15 fold enrichment (6-mer frequency, TF over GST control)
binding signal (FEV): 1.02 fold enrichment (6-mer frequency, TF over GST control)
binding signal (ETV5): 1.14 fold enrichment (6-mer frequency, TF over GST control)
binding signal (SPIC): 1.22 fold enrichment (6-mer frequency, TF over GST control)
binding signal (ETV1): 1.02 fold enrichment (6-mer frequency, TF over GST control)
binding signal (ERF): 1.14 fold enrichment (6-mer frequency, TF over GST control)
binding signal (ETV3L): 1.06 fold enrichment (6-mer frequency, TF over GST control)
binding signal (ETS2): 1.12 fold enrichment (6-mer frequency, TF over GST control)
binding signal (ETV3): 1.09 fold enrichment (6-mer frequency, TF over GST control)
binding signal (ETV6): 1.11 fold enrichment (6-mer frequency, TF over GST control)
